Compound activity from PubChem BioAssay.
Tgondii IFNg = T. gondii growth inhibition with IFN-gamma, primary screen, cell-based; Toxoplasma gondii growth in IFN-gamma-treated host cells; hits give low values; activity change, negative = inhibition, % (test concentration not listed); actives 3.8% (n = 69,000); in the data active = activity change below about -70%, passing the limit was not always enough;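 also: host cells are HeLa cells infected with Toxoplasma gondii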
The depositor's hits bear a star; i = inactive. The sample as a whole holds a higher share of hits than the screen did.

SMILES | Tgondii IFNg
Cc1ccc(NC(=O)CN2C(=O)CCc3cc(S(=O)(=O)N4CCCC4)ccc32)cc1C | 19
Cc1ccc(C2c3[nH]c4ccccc4c3CCN2C(=O)c2ccc(F)cc2)cc1 (configuration not stated) | i
CC(C)(O)C#Cc1ccc(C(=O)N2CCCC2c2ccccn2)o1 (configuration not stated) | 4
O=C(O)c1c2c(nc3ccccc13)CSc1ccc(Cl)cc1-2 | 23
Cc1ccc(C(C)NC(=O)CN2CCN(Cc3ncccc3C)CC2)cc1 (configuration not stated) | 0
Cc1ccc(NC(=O)C(=O)NCCc2csc(-c3cccc(F)c3)n2)c(C)c1 | -10
Cc1ccc(NC(=O)c2cc(-c3cnc(N4CCCC4)nc3)cn2CC2CC2)cn1 | -22
O=C(O)CSc1nc2ccccc2n1Cc1ccccc1 | 13
c1cncc(CN2CCC3(COCc4cnc(NCC5CC5)nc43)C2)c1 (configuration not stated) | -5
Cc1ccc(S(=O)(=O)Nc2ccc3c(c2)C(=O)N([C@@H](C)CO)C[C@H](C)[C@H](CN(C)S(=O)(=O)c2cccs2)OCCCC[C@H](C)O3)cc1 | -107*
CC(C)=CCc1c2c(c3occ(-c4ccc(O)cc4)c(=O)c3c1O)C=CC(C)(C)O2 | -82*
COc1ccc(-c2ccnc(N)c2)c(C)c1 | -3
CCCCN(Cc1ccc(C(=O)NO)cc1)C(=O)Nc1ccccc1 | -85*
CCn1c(C2CCN(C(=O)CCc3cn4ccccc4n3)CC2)nn(C)c1=O | 3
C/C=C/c1ccc(C2[C@H]3CNC[C@@H]2N3C(=O)NCCC)cc1 (some centres not stated) | 8
O=C1CCCCCN1CCC(=O)N1CCOC(c2ccc(Cl)cc2)C1 (configuration not stated) | 95
CN(C)C(=O)CN1C[C@]23CN(Cc4cnn(C)c4)C[C@@H](C[C@@H]2S1(=O)=O)O3 | -108*
Cn1ncc2c(NCc3cc(C(C)(C)C)n[nH]3)nc(C(C)(C)C)nc21 | -75*
c1csc(-c2nc3ccc4ccccc4c3c3c2CCC3)c1 | 121
Cc1oc(-c2ccc(NC(=O)c3ccc4c(c3)OCO4)cc2)nc1Cn1cccn1 | -91*
CCC(=O)N1CCc2c([nH]c3ccccc23)C12C(=O)N(C)c1ccc(Br)cc12 (configuration not stated) | 109
Cc1cccc(NC(=O)NCC(c2cccnc2)c2c[nH]c3ccccc23)c1C (configuration not stated) | 42
O=C(O)C1CN(c2ncc(F)c(N3CCCC3)n2)CCN1 (configuration not stated) | 0
O=C(Nc1ccc(F)cc1)c1cccnc1Oc1ccccc1 | -31
CCOc1ccc(-c2nc(CN3C(=O)C(O)(c4ccccc4)c4ccccc43)c(C)o2)cc1 (configuration not stated) | 9
SMILES | Tgondii IFNg
COCC1c2nnn(C)c2CCN1C(=O)Cc1cccc(F)c1 (configuration not stated) | 4
C(=C\c1cccc(N2CCNCC2)c1)/c1ccccc1 | 3
O=C(NCCc1ccc(O)c(O)c1)C12CC3CC(CC(C3)C1)C2 | 11
NC(=O)c1nnc2ccc(Cl)cc2c1N | 11
OCc1ccc(-c2nccn2-c2cccc(-c3ccn[nH]3)c2)o1 | 6
CCCN1C(=O)CCc2c(C)nc(C3CCN(S(=O)(=O)c4c(C)noc4C)CC3)nc21 | -29
CCOC1C2CCC1N(Cc1ccc3c(c1)OCO3)CCO2 (configuration not stated) | 4
COc1ccc(C(=O)N2CCCC(c3ncc(Cl)cc3S(C)(=O)=O)C2)cc1OC (configuration not stated) | 53
CCN1CCOCC12CCN(c1ccc(C#N)cc1)CC2 | 13
Nc1ccccc1Nc1nc2ccccc2[nH]1 | -17
CCc1nnc(NC(=O)c2ccc(S(=O)(=O)NCC(C)C)cc2)s1 | -75*
CCN(c1ccccc1)S(=O)(=O)c1cc2c3c(c1)CCC(=O)N3CCC2 | 361
COc1cccc(NC(=O)CN2C(=O)CCc3cc(S(=O)(=O)N4CCC(C)CC4)ccc32)c1 | -41
O=C(c1ccccc1)c1ccc2[nH]c(=S)[nH]c2c1 | -94*
COc1cc(OC)c2c(c1Cl)OC1(C(=O)CC(=O)CC1C)C2=O (configuration not stated) | 7
COc1ccc(-c2nc(C)c(CCNS(=O)(=O)c3ccc4ccccc4c3)s2)cc1OC | -29
COc1ccc(-c2nc3c(s2)CN(S(=O)(=O)c2cc(C)cc(C)c2)CC3)cc1 | -116*
CCOc1ccc(OCC)c(S(=O)(=O)Oc2cccc3ccc(C)nc23)c1 | -93*
CCc1cccc2c(C#N)cn(CC(=O)NCc3cccs3)c12 | 101
CCOC(=O)N1CCN(C(=O)c2ccc(N3CCC(NCc4cccs4)CC3)cc2)CC1 | -2
O=C(O)c1ccc(-c2c[nH]c3ncc(-c4ccccc4)cc23)cc1C1CCCC1 | -85*
COc1ccc(-c2nc3c(s2)CN(S(=O)(=O)c2ccc(CC(C)C)cc2)CC3)cc1 | 11
CCCSc1ncc(C2CC(=O)Nc3c2cnn3Cc2cccnc2)cn1 (configuration not stated) | -2
CCOc1ccccc1CNC(=O)C1=C(C)C(=O)OC12CCN(CC)CC2 | 28
Cc1cccnc1NCCNC(C)C(=O)NC1CCCC1 (configuration not stated) | 3
SMILES | Tgondii IFNg
O=C1CCCn2cc(nn2)COC[C@@H](c2ccccc2)N1 | -16
O=C(c1cc2cccnc2n(Cc2ccc(F)cc2)c1=O)N1CCN(c2cccc(Cl)c2)CC1 | -119*
O=C(c1ccc[nH]1)N1CCC2(CC1)Cc1ccccc1CNC2=O | -9
CCOc1ccc(-c2nc3c(s2)CN(S(=O)(=O)c2cccc(Cl)c2C)CC3)cc1 | -65
CN(C)CC(=O)N1C[C@H](OCc2ccccn2)[C@@H]2OCCC[C@@H]21 | 3
O=c1[nH]c2ccccc2c(O)c1-c1nc(-c2ccc(Br)cc2)no1 | 27
O=C(Nc1ccncc1)C12CC3CC(CC(C3)C1)C2 | -47
CCn1c(CC2CCN(Cc3cnc(OC)nc3)CC2)n[nH]c1=O | 7
Cc1cc(C)c(Cn2cncn2)cc1CN1CCN2C(=O)CNC(=O)C2C1 (configuration not stated) | 2
CNS(=O)(=O)CCNC(=O)c1ccccc1Cc1ccc(Cl)cc1 | 95
O=C(NCCCc1ccco1)c1c(O)cccc1O | 205
O=C(N[C@@H]1c2ccccc2C[C@@H]1O)c1ccc(-n2cnnc2)cc1 | 5
O=C(CCc1ccc2c(c1)OCO2)N1CCN(Cc2ccco2)C(CCO)C1 (configuration not stated) | 65
COc1ccc(S(=O)(=O)Nc2ccc3c(c2)C(=O)N([C@H](C)CO)C[C@H](C)[C@H](CN(C)C(=O)Nc2c(C)noc2C)OCCCC[C@H](C)O3)cc1 | 187
Cc1oc(C2CCN(C(=O)Cc3ccccc3Cl)CC2)nc1C(=O)N1CCOCC1 | -35
Cc1cccc(NC(=O)N2CCC(c3nc(C(=O)N(C)C)c(C)o3)CC2)c1C | -13
Cc1nc2ccccn2c1-c1csc(NC(=O)c2ccc(Br)cc2)n1 | -78*
Cc1ccc(NC(=O)CSc2nnc(-c3ccncc3)n2-c2ccccc2)cc1 | -59
Cc1noc(-c2cc(=O)n(CC(=O)NC3CCCC3)c3ccccc23)n1 | 68
O=C(CN1CCNCC1)N1CC[C@@H](c2ccc3ccccc3c2)[C@H](O)C1 | 9
Cc1cccc(N2CCN(C(=O)CC3Nc4c5ccccc5nc(=S)n4C3=O)CC2)c1C (configuration not stated) | -3
CN1C(=O)C(CCC(=O)Nc2cccnc2)(Cc2ccccc2)c2ccccc21 (configuration not stated) | 5
